Reference: the antibiotic and cytotoxicity screens of Wong et al. (2023)
Out of some 39,000 compounds screened, about 3,300 (8.5%) were called active. The entries come from a sample that favours actives as a whole.

test system: HepG2; assay: cytotoxicity call (relative viability < 0.9); settings: 10 µM

| SMILES | cytotoxicity call |
| --- | --- |
| C[C@@H]1CN([C@H](C)CO)C(=O)Cc2cc(NC(=O)CCN3CCOCC3)ccc2O[C@@H]1CN(C)S(=O)(=O)c1ccccc1 | inactive |
| O=C(C[C@@H]1CC[C@@H]2[C@H](COC[C@@H](O)CN2S(=O)(=O)c2ccccc2F)O1)N1CCC(Cc2ccccc2)CC1 | inactive |
| C[C@@H]1CN([C@H](C)CO)C(=O)c2cc(-c3cccnc3)cnc2O[C@@H]1CN(C)Cc1ccc(-c2ccccc2)cc1 | inactive |
| COc1ccccc1C#Cc1cnc2c(c1)C(=O)N([C@H](C)CO)C[C@H](C)[C@@H](CN(C)S(=O)(=O)c1cn(C)cn1)O2 | inactive |
| O=C(C[C@H]1C[C@H]2c3cc(NC(=O)C4CCOCC4)ccc3O[C@H]2[C@@H](CO)O1)NCCN1CCCCC1 | inactive |
| Cc1noc(C)c1S(=O)(=O)N(C)C[C@@H]1Oc2ccc(NS(=O)(=O)c3ccc(F)cc3)cc2CC(=O)N([C@H](C)CO)C[C@@H]1C | inactive |
| c1ccc2c(c1)Cn1nnnc1-2 | inactive |
| C[C@H](CO)N1C[C@H](C)[C@@H](CN(C)CC2CC2)OCCCC[C@H](C)Oc2ccc(NC(=O)Nc3ccccc3)cc2C1=O | inactive |
| Cc1ccc(S(=O)(=O)Nc2ccc3c(c2)C(=O)N([C@@H](C)CO)C[C@@H](C)[C@H](CN(C)C(=O)C2CCCCC2)OCCCC[C@@H](C)O3)cc1 | inactive |
| C[C@H](CO)N1C[C@H](C)[C@H](CN(C)C(=O)Nc2ccc3c(c2)OCO3)Oc2ccc(NC(=O)Nc3cccc4ccccc34)cc2C1=O | inactive |
| CCS(=O)(=O)NCC[C@@H]1CC[C@H](NC(=O)Cc2ccccn2)[C@@H](CO)O1 | inactive |
| C[C@@H]1CCCCO[C@H](CN(C)Cc2ccncc2)[C@H](C)CN([C@@H](C)CO)C(=O)c2cc(NC(=O)C3CCCCC3)ccc2O1 | active |
| C[C@H]1CN([C@@H](C)CO)C(=O)c2cc(NS(C)(=O)=O)ccc2O[C@H]1CN(C)S(C)(=O)=O | inactive |
| CC12C=CC(=O)C=C1CCC1C2C(O)CC2(C)C1CCC2(O)C(=O)COC(=O)CCC(=O)O (stereo unspecified) | inactive |
| COc1cccc(C#Cc2ccc3c(c2)O[C@H](CN(C)C(C)=O)[C@H](C)CN([C@@H](C)CO)S3(=O)=O)c1 | inactive |
| COc1ccc(NC(=O)N(C)C[C@H]2OCCCC[C@H](C)Oc3ccc(NS(=O)(=O)c4cccs4)cc3C(=O)N([C@@H](C)CO)C[C@@H]2C)cc1 | inactive |
| COc1ccc(COCC23Oc4ccccc4[C@H]([C@H]2COC(=O)NCCCCCC(=O)NO)n2c(c4c(c(C(C)=O)c2=O)C(=O)N(C)C4=O)N3C)cc1 | inactive |

| SMILES | cytotoxicity call |
| --- | --- |
| C[C@H]1CN([C@@H](C)CO)C(=O)Cc2cc(NC(=O)Nc3cccc(C(F)(F)F)c3)ccc2O[C@H]1CN(C)S(=O)(=O)c1ccc(Cl)cc1 | active |
| C[C@H]1CN([C@@H](C)CO)C(=O)c2cccc(NS(=O)(=O)c3ccc(Cl)cc3)c2O[C@H]1CN(C)Cc1ccc(Cl)c(Cl)c1 | inactive |
| Cc1ccc(S(=O)(=O)N(C)C[C@H]2Oc3ncc(C#CCC(C)C)cc3C(=O)N([C@@H](C)CO)C[C@H]2C)cc1 | active |
| Cc1noc(C)c1S(=O)(=O)Nc1ccc2c(c1)CC(=O)N([C@@H](C)CO)C[C@H](C)[C@H](CN(C)C(=O)NC(C)C)O2 | inactive |
| COc1ccc(NC(=O)Nc2ccc3c(c2)C(=O)N([C@H](C)CO)C[C@H](C)[C@H](CN(C)Cc2ccc(C(F)(F)F)cc2)OCCCC[C@H](C)O3)cc1 | inactive |
| COc1ccc(NC(=O)N(C)C[C@H]2Oc3c(NC(=O)c4cnccn4)cccc3C(=O)N([C@H](C)CO)C[C@@H]2C)cc1 | inactive |
| COc1ccc(CNC(=O)C[C@H]2CC[C@H]3[C@@H](COc4ccc(NC(=O)C5CC5)cc4C(=O)N3C)O2)cc1 | inactive |
| C[C@H](CO)N1C[C@H](C)[C@@H](CN(C)C(=O)NC2CCCCC2)OCCCC[C@H](C)Oc2ccc(NC(=O)NC3CCCCC3)cc2C1=O | inactive |
| C#CC1(O)CCC2C3CCC4=CCCCC4C3C(=C)CC21CC (stereo unspecified) | inactive |
| C[C@H](CO)N1C[C@H](C)[C@H](CN(C)Cc2cccc(C(F)(F)F)c2)Oc2ncc(-c3ccccc3)cc2C1=O | inactive |
| N#CC1(N[C@@H](Cc2ccccc2)c2ccccc2)CCCCCC1 | inactive |
| Cn1c(=O)c2c(nc3n2CC=NN3)n(C)c1=O | inactive |
| C[C@@H]1CN([C@@H](C)CO)C(=O)c2cc(NS(=O)(=O)c3ccc(Cl)cc3)ccc2O[C@@H](C)CCCCO[C@H]1CN(C)Cc1ccc(C(=O)O)cc1 | inactive |
| CN([C@@H](c1ccccc1)c1ccccn1)S(=O)(=O)c1cn(C)c(=O)n(C)c1=O | inactive |
| C[C@@H]1CN([C@H](C)CO)C(=O)Cc2cc(NS(=O)(=O)c3ccccc3)ccc2O[C@@H]1CN(C)S(C)(=O)=O | inactive |
| C[C@H]1CN([C@@H](C)CO)C(=O)Cc2cc(NC(=O)Nc3cccc4ccccc34)ccc2O[C@H]1CN(C)Cc1ccc2c(c1)OCO2 | inactive |
| COc1cc(/C=C/C(=O)O[C@H]2CC[C@]34C[C@]35CC[C@]3(C)[C@@H]([C@@H](C)CCC=C(C)C)CC[C@@]3(C)[C@@H]5CC[C@@H]4C2(C)C)ccc1O | inactive |
